# Source: PubChem BioAssay AID743279 (National Center for Advancing Translational Sciences (NCATS), 2014)
# Out of some 360,000 compounds screened, about 17,000 (4.7%) were called active. Inconclusive results (about 5%) are left out. Cut-off read from the data, not from the text of the source: active = activity change below about -50%; inconclusive = mostly about -30% to -49%; inactive = weaker than that. This excerpt belongs to a sample that is enriched for actives.
# Experiment: qHTS for Inhibitors of Inflammasome Signaling: IL-1-beta AlphaLISA Primary Screen
# Conditions: THP-1 LPS/ATP IL-1B secretion, 16 h; at 57.5 µM, stronger effect = lower value
# In short: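 THP-1 cells pretreated 1 hr with compounds (up to 57.5 uM final), then stimulated with LPS (250 ng/mL final) plus ATP (1.25 mM final); secreted IL-1B measured by AlphaLISA after 16 hr, decreased signal indicating inhibition.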
# % is set by controls: 0 for no effect and ±100 for the full control effect.
row,Compound,activity change
1,O=C1OC(Cc2ccccc2)C(c2ccccc2)C1=O (stereo not drawn),-4.65% (inactive)
2,COc1ccc(CCNC(=O)COc2cc(C)cc3oc(=O)c(C)c(C)c23)cc1OC,-1.44% (inactive)
3,O=C(C(Cl)Cl)N1CCN(c2ccccn2)CC1,1.16% (inactive)
4,Cc1nc2ccccc2c(-c2ccccc2)c1C(=O)c1ccccc1,29.5% (inactive)
5,CC1(C)C=Cc2c(ccc3c2OC[C@@H](c2ccc(O)cc2O)C3)O1,-13.2% (inactive)
6,Nc1ccccc1Sc1cc(Cl)nnc1Cl,4.28% (inactive)
7,COc1ccc(N2CCN(C3CCCCC3NS(=O)(=O)c3ccccc3)CC2)cc1 (stereo not drawn),-0.438% (inactive)
8,COc1ccc(Cl)cc1C(=O)NNC(=O)c1nc2nc(C)cc(C)n2n1,27% (inactive)
9,CC(=O)Nc1ccc2nc(NC(=O)CS(=O)(=O)c3ccc(F)cc3)sc2c1,2.42% (inactive)
10,O=C(CC(O)(C(F)(F)F)C(F)(F)F)Nc1ccc(Cl)c(Cl)c1,-71.8% (active)
11,N=C1C(c2nc3ccccc3[nH]2)=C(O)CN1NC(=O)c1c[nH]c2ccccc12,27.9% (inactive)
12,COCCn1cnnc1SCC(=O)Nc1cccc(S(=O)(=O)N2CCCCC2)c1,5.3% (inactive)
13,COc1ccc(C2=NN(C(=O)CSc3nnnn3C)C(c3ccco3)C2)cc1 (stereo not drawn),-17.6% (inactive)
14,CCOCC(=O)Nc1ncc(S(=O)(=O)c2ccc([N+](=O)[O-])cc2)s1,20.1% (inactive)
15,Cc1cc([N+](=O)[O-])c(=O)[nH]c1C,26.9% (inactive)
16,O=C1OCCOC2CCCc3oc(-c4ccccc4)c1c32 (stereo not drawn),10.6% (inactive)
17,Cc1cc2c(cc1C)N1C(=O)c3cc4ccccc4cc3NC(=O)C1C(=O)N2 (stereo not drawn),0% (inactive)
18,CC(C)(C(=O)N1CCC1(C)C(=O)NS(=O)(=O)c1ccc(Br)cc1)c1ccccc1 (stereo not drawn),17% (inactive)
19,COc1ccc(Cc2nnc(N/N=C/c3ccccc3O)[nH]c2=O)cc1OC,-100% (active)
20,Cc1ccsc1CNn1cnnc1SCc1ccccc1F,-6.1% (inactive)
21,Cc1ccc(C(=O)Nc2c(-c3ccccc3)[nH][nH]c2=O)cc1,0% (inactive)
22,CCOC(=O)C1=C(C)N=c2s/c(=C\C(=O)OC)c(=O)n2C1c1ccc(OC)cc1 (stereo not drawn),10.3% (inactive)
23,c1ccc(C(c2ccccc2)N2CCN(Cc3nnnn3C3CCCCC3)CC2)cc1,20.1% (inactive)
24,O=C(NCC(c1ccco1)N1CCc2ccccc21)c1cccc(F)c1 (stereo not drawn),-86.4% (active)
25,COc1ccc(CSc2nnnn2-c2ccc(O)cc2)cc1F,-64.2% (active)

row,Compound,activity change
1,Cc1ccc(-c2nn(-c3ccccc3)cc2C(=O)NCCCN2CCCC2=O)cc1,0% (inactive)
2,C=CC[C@H](CC(=O)N(CCO)Cc1ccccc1)C(=O)N[C@@H](COC(=O)[C@@H](CC=C)Cc1ccc(F)cc1)Cc1ccccc1,-67.6% (active)
3,Nc1c(C(=O)c2cccs2)sc2nsc(SCCN3CCCCC3)c12,-95.7% (active)
4,CN1CCN(CCNC(=O)Nc2ccccc2[N+](=O)[O-])CC1,-9.61% (inactive)
5,CCCCN1Cc2c(nc3cc(-c4ccccc4)[nH]n3c2=O)C1=O,13% (inactive)
6,Cn1c(=O)[nH]c2c(c(C(=O)O)nn2C)c1=O,-10.6% (inactive)
7,CC1CCN(C(=O)COC(=O)CCC(=O)c2cccs2)CC1,5.83% (inactive)
8,C[C@H](CO)N1C[C@H](C)[C@@H](CN(C)S(=O)(=O)c2ccc(F)cc2)OCc2cnnn2CCCC1=O,-17.7% (inactive)
9,CN(CC(=O)Nc1ccc(Cl)cc1)C(=O)CNC(=O)c1ccc2ccccc2c1,-102% (active)
10,CCCOC1CCCN(C(=O)c2cc(COc3cncc(Cl)c3)on2)C1 (stereo not drawn),0% (inactive)
11,Nc1cccc(OCCCCCOc2cccc(N)c2)c1,-27.6% (inactive)
12,CC(C)(CCl)C(=O)Nc1ccc(Sc2ccc(F)cc2)cc1,-12.9% (inactive)
13,Cc1ccc(OCC(=O)NC(C)c2ccccc2)cc1C (stereo not drawn),9.86% (inactive)
14,CC(=O)c1cccc(-c2ccc(CN3C(CC(C)C)C(=O)N(Cc4cn(CC5CCCCC5)nn4)CCS3(=O)=O)cc2)c1 (stereo not drawn),-9.9% (inactive)
15,CC(C)(C)OC(=O)NCCCCCNC(=O)c1nc[nH]c1C(=O)NCc1ccccc1,11% (inactive)
16,OC(COc1ccc2c(c1)CCC2)CN1CCN(c2cccc(Cl)c2)CC1 (stereo not drawn),-64.8% (active)
17,CCn1cc(CN2CCC(C(=O)Nc3cccc(-c4cccc(Cl)c4)c3)CC2)cn1,-79.5% (active)
18,O=C1NC(Cc2ccccc2)c2nc3ccc(Br)cc3c(=O)n2-c2cc3ccccc3cc21 (stereo not drawn),-12% (inactive)
19,CCc1ccc2c(c1)cc(CN(C(=S)Nc1ccccc1Cl)C1CC1)c1nnnn12,14.3% (inactive)
20,COc1cccc(-c2ccc3c(c2)N(Cc2ccccc2OC)C(=O)C(C)S3)c1 (stereo not drawn),43.9% (inactive)
21,O=C(COc1ccc(Cl)cc1)NCCS(=O)(=O)N1CCN(c2ccc(F)cc2)CC1,0.652% (inactive)
22,COc1ccccc1-c1sc2ccccc2c1-c1ccc(Br)nc1,26.6% (inactive)
23,COc1ccc(NC(=O)c2ccco2)cc1NC(=O)c1ccc(C#N)cc1F,52.7% (inactive)
24,CC(C)C1N=C2c3ccccc3N=C(SCC(=O)c3ccc(O)c(O)c3)N2C1=O (stereo not drawn),41.9% (inactive)
25,COc1ccc(CN2CCC(n3nccc3NC(=O)CCCc3ccccc3)CC2)cc1C,-65% (active)

row,Compound,activity change
1,O=C(O)c1ccccc1N=N/C(=N/Nc1cc(S(=O)(=O)O)ccc1O)c1ccccc1,-57.4% (active)
2,O=C(c1ccc2c(c1)C(=O)N(Cc1ccncc1)C2=O)N1CCN(S(=O)(=O)c2ccc(OC(F)(F)F)cc2)CC1,8.07% (inactive)
3,Cc1cccc(NC(=O)CSC(N)=O)c1C,-90.9% (active)
4,CC1(C(=O)NS(=O)(=O)c2ccc(C#N)cc2)CCN1C(=O)c1ccc(C2CCCCC2)cc1 (stereo not drawn),12.1% (inactive)
5,CCN(CC)S(=O)(=O)c1cc(C(=O)Nc2cc(S(=O)(=O)N3CCOCC3)ccc2N2CCCC2)ccc1F,-10.4% (inactive)
6,COC(=O)C[C@@H]1C=C[C@@H](NC(=O)c2cccnc2)[C@@H](CO)O1,2.57% (inactive)
7,OC(c1ccc(F)cc1)c1ncc(-c2cccc(C(F)(F)F)c2)[nH]1 (stereo not drawn),-20.2% (inactive)
8,COC(=O)c1ccc(CNC(=O)Cn2cc(C)c(=O)[nH]c2=O)cc1,15.5% (inactive)
9,C[C@@H]1CN([C@H](C)CO)C(=O)c2cc(-c3ccc(F)cc3)cnc2O[C@H]1CN(C)C(=O)c1ccc(F)cc1,-10.1% (inactive)
10,Cc1ccc(OCC(O)CN2CCN(CC(O)COc3ccc(C)cc3Cl)CC2)c(Cl)c1 (stereo not drawn),4.54% (inactive)
11,O=C(OCc1ccccc1)N1CCC2CC1c1ccc(-c3ccc4c(c3)OCO4)cc12 (stereo not drawn),20% (inactive)
12,CCC(=O)NCc1cc(-c2nn(C)c(=O)c3ccccc23)ccc1OC,-12.6% (inactive)
13,COc1ccc(NC(=O)c2sc(=O)n(Cc3ccc(S(=O)(=O)N(C)C)cc3)c2C)cc1,6.5% (inactive)
14,CC1(C(=O)NS(=O)(=O)C2CC2)CCCN(C(=O)CSc2ccccc2)C1 (stereo not drawn),10.6% (inactive)
15,Cc1cc(Nc2ccc(C)c(C)c2)n2ncnc2n1,3.66% (inactive)
16,Cc1cc(C)c2c(NC(=O)C3CC3)nn(C)c2n1,-2.02% (inactive)
17,Cc1ccc(CN2CC(N3CCC(Cc4ccccc4)CC3)CS2(=O)=O)cc1 (stereo not drawn),-19.7% (inactive)
18,CCCc1nc2ccccc2n1C(C)C(=O)NC(C)(C)C (stereo not drawn),29% (inactive)
19,CC(C)(C)CC(=O)Nc1nc(C(N)Cc2ccc(C(F)(F)F)cc2)cs1 (stereo not drawn),-83.8% (active)
20,CSCCC(NC(=O)c1ccc(Cl)cc1Cl)C(=O)NNC(=O)c1csc(N2CCOCC2)n1 (stereo not drawn),-2.31% (inactive)
21,O=C(NCc1cccnc1)c1ccc2nc([C@@H]3O[C@H](CO)[C@H](O)[C@H](O)[C@H]3O)[nH]c2c1,2.47% (inactive)
22,CC(C)(C)c1ccc(C(=O)NNC(=O)Cc2ccccc2)cc1,0.0784% (inactive)
23,O=C(C[C@H]1CC[C@H]2[C@@H](COC[C@H](O)CN2C(=O)c2ccccn2)O1)N1CCN(c2ccccc2)CC1,18.8% (inactive)
24,O=NN(CCCl)C(=O)NCCc1cccc[n+]1[O-],15% (inactive)
25,Cn1c(CCNS(=O)(=O)c2ccc(F)cc2)nnc1SCc1cccnc1,22.3% (inactive)

row,Compound,activity change
1,CC(=O)NCCC(=O)Nc1nc(-c2ccc3c(c2)OCCO3)cs1,15.5% (inactive)
2,Cc1ccnc(NC(=O)c2ccc(Cl)c([N+](=O)[O-])c2)c1,-78.4% (active)
3,COc1cc2c(cc1OC)C(C)N(S(=O)(=O)c1cnc(Cl)c(Cl)c1)CC2 (stereo not drawn),-97.4% (active)
4,CCSc1nsc(NC(=O)Nc2cccc(C(C)=O)c2)n1,-101% (active)
5,O=C(CO/N=C/c1ccc(OC(F)F)cc1)NCc1ccc(F)cc1,-66.2% (active)
6,CN(C)c1nnnn1-c1ccc(Cl)cc1,13.4% (inactive)
7,CC(C)c1cccc(C(C)C)c1Nc1cn[nH]c1,-1.8% (inactive)
8,CC1(C)C2CCC1(C)C(OC(=O)c1ccc(O)cc1)C2 (stereo not drawn),9.54% (inactive)
9,Cc1cccc(OCC(O)CN2CCN(CCN3C(=O)c4cccc5cccc(c45)C3=O)CC2)c1C (stereo not drawn),-52.3% (active)
10,CCCc1nc(SCC(=O)Nc2ccc(S(=O)(=O)N(C)C)cc2)c2ccccc2n1,-11.4% (inactive)
11,Cc1cccc(NC(=O)C(C)SCc2ccccc2)c1 (stereo not drawn),58.8% (inactive)
12,CC1=C(C(=O)Nc2cccc(C(=O)NCC(C)c3ccccc3)c2)SCCO1 (stereo not drawn),24.1% (inactive)
13,O=C(c1cc(-c2ccc(Cl)s2)nc2ccccc12)N1CCOCC1,-70.8% (active)
14,O=C(NCc1ccccn1)[C@@H]1CCCN1C(=O)[C@@H]1CCCN1C(=O)c1ccccc1,0% (inactive)
15,CC(=O)c1c(C)[nH]c(C(=O)OCC(=O)Nc2c(C)n(C)n(-c3ccccc3)c2=O)c1C,30.6% (inactive)
16,COc1ccccc1OCCNC(=O)C(CCSC)NC(=O)COc1ccccc1 (stereo not drawn),-18.9% (inactive)
17,COCCCNC(=O)CNC(=S)N(Cc1cc(OC)c(OC)c(OC)c1)C1CCCC1,7.84% (inactive)
18,CNc1cncc(-c2cccc(C(=O)N3CCOCC3)c2)n1,-12.2% (inactive)
19,CC1Cc2ccccc2N1S(=O)(=O)c1cccc(C(=O)NCC(c2ccco2)N2CCCC2)c1 (stereo not drawn),-6.87% (inactive)
20,CCN(CC)c1ccc(C(=O)N/N=C(\C)c2cccc(OC)c2)cc1,96.6% (inactive)
21,CCn1cc(C(=O)NCCCN2CCCCCC2)c(=O)c2cc(S(=O)(=O)N3CCc4ccccc4C3)ccc21,-60.8% (active)
22,OCCC1CN(Cc2ccc3nsnc3c2)CCN1C1CCCCC1 (stereo not drawn),36.7% (inactive)
23,O=C(Nc1ccncc1)c1c(F)cccc1F,-66.7% (active)
